Several values for one entry are separate records, joined by “and”; a condition that tells them apart may be missing. Equal values may be shown once.

In the first experiment the test system is DIPGX7 (H3.3 K27M diffuse intrinsic pontine glioma line). Briefly: growth inhibition (% activity, log2 RLU normalised to DMSO / staurosporine); higher = more growth inhibition. Particulars: 33 µM. In outline: (§1)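 In triplicate, pHGG cell lines and H9-derived neural stem cells were treated for 7 days at 37 °C, 5% CO2 with approved drugs at a single final concentration of about 33 μM, added by pin tool. CellTiter-Glo luminescence, after log2 transformation, was normalised on each plate to % activity between solvent and positive control wells. Growth inhibition is reported as the median across replicates.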
With `C#C[C@]1(O)C=C[C@H]2[C@@H]3CCC4=CC(=O)CC[C@@H]4[C@H]3CC[C@@]21CC`, the growth inhibition came out at 0.599%.

With `NCC(O)c1ccc(O)cc1` (stereo not drawn), the growth inhibition stood at 0.265%.

On to `COc1ccc(OC)c(C(O)C(C)N)c1` (stereo not drawn), for which the growth inhibition was -0.264%.

Regarding `CC(C)c1c(CN(C)C(C)Cc2ccccc2)n(C)n(-c2ccccc2)c1=O` (stereo not drawn), the growth inhibition is 2.59%.

Take `Cc1cccc(C)c1NC1=NCCCS1`: the growth inhibition is -0.135%.

In the case of `CN(C)C1C(=O)C(C(N)=O)=C(O)C2(O)C(=O)C3=C(O)c4c(O)cccc4C(C)(O)C3CC12` (stereo not drawn), the growth inhibition was determined as 0.404%.

For `Nc1nc(N)nc(NC2CC2)n1`, the growth inhibition was determined as 1.03%.

Take `C=CC[C@]1(O)CC[C@H]2[C@@H]3CCC4=CC(=O)CCC4=C3C=C[C@@]21C`: the growth inhibition is -0.403%.

On to `COc1ccc(C(=O)N2CCCC2=O)cc1`, for which the growth inhibition was found to be 2.24%.

For `N[C@@H]1C[C@H]1c1ccccc1.N[C@H]1C[C@@H]1c1ccccc1`, the growth inhibition came out at 2.09%.

Turning to `Cn1c(CCCC(=O)O)nc2cc(N(CCCl)CCCl)ccc21`, the growth inhibition worked out at 2.34%.

Consider `C[C@]12CC[C@H](O)CC1=CC[C@@H]1[C@@H]2CC[C@]2(C)C(=O)CC[C@@H]12`, for which the growth inhibition stood at 2.22%.

Turning to `C[C@@H]1O[C@@H](O[C@H]2C[C@@H](O)[C@]3(CO)[C@H]4[C@H](O)C[C@]5(C)[C@@H](C6=CC(=O)OC6)CC[C@]5(O)[C@@H]4CC[C@]3(O)C2)[C@H](O)[C@H](O)[C@H]1O`, the growth inhibition was 60.7%.

`CCC1=C[C@H]2CN3CCc4c([nH]c5ccccc45)[C@](C(=O)OC)(C2)[C@H]13`: the growth inhibition is -1.78%.

Consider `C[C@]12CC[C@H]3[C@@H](CC[C@@]45O[C@@H]4C(O)=C(C#N)C[C@]35C)[C@@H]1CC[C@@H]2O`, for which the growth inhibition is 3.34%.

With `CCCCCCCCCCCCCCCC[n+]1ccccc1`, the growth inhibition is 62.7%.

For `CC(NC(C)(C)C)C(=O)c1cccc(Cl)c1` (stereo not drawn), the growth inhibition is -1.27%.

Turning to `C=CCN.ClCC1CO1` (stereo not drawn), the growth inhibition was determined as 1.62%.

Consider `CC(O)(CS(=O)(=O)c1ccc(F)cc1)C(=O)Nc1ccc(C#N)c(C(F)(F)F)c1` (stereo not drawn), for which the growth inhibition came out at 1.23%.

With `C[C@]12CCC(=O)C=C1C=C[C@@H]1[C@@H]2CC[C@@]2(C)[C@H]1CC[C@@]2(O)CCC(=O)O`, the growth inhibition was 2.17%.

Turning to `Cc1c(N)nc(C(CC(N)=O)NCC(N)C(N)=O)nc1C(=O)NC(C(=O)NC(C)C(O)C(C)C(=O)NC(C(=O)NCCc1nc(-c2nc(C(=O)NCCC[S+](C)C)cs2)cs1)C(C)O)C(O[C@@H]1O[C@@H](CO)[C@@H](O)[C@H](O)[C@@H]1O[C@H]1O[C@H](CO)[C@@H](O)[C@H](OC(N)=O)[C@@H]1O)c1cnc[nH]1` (stereo partly drawn), the growth inhibition came to 1.63%.

As for `CC(=O)OC1CN2CCC1CC2` (stereo not drawn), the growth inhibition was found to be 0.391%.

Consider `COc1cc2c(cc1OC)[C@@]13CCN4CC5=CCO[C@H]6CC(=O)N2[C@H]1[C@H]6[C@H]5C[C@H]43`, for which the growth inhibition turned out to be 3.92%.

Regarding `C/C=C(\C)C(=O)N[C@@H](c1ccccc1)[C@@H](O)C(=O)O[C@H]1C[C@@]2(O)[C@@H](OC(=O)c3ccccc3)[C@@H]3[C@]4(OC(C)=O)CO[C@@H]4C[C@H](O)[C@@]3(C)C(=O)[C@H](OC(C)=O)C(=C1C)C2(C)C`, the growth inhibition came out at 8.08%.

For the compound `CN1[C@@H]2C[C@@H](OC(=O)[C@H](CO)c3ccccc3)C[C@H]1[C@@H]1O[C@@H]12`, the growth inhibition is -0.341%.

As for `CC(C)NCC(O)c1ccccc1Cl` (stereo not drawn), the growth inhibition was -0.863%.

On to `CC[C@@]1(O)C(=O)OCc2c1cc1n(c2=O)Cc2cc3ccccc3nc2-1`, for which the growth inhibition was determined as 11.4%.

On to `CN(C)C(=O)Oc1ccc[n+](C)c1`, for which the growth inhibition is -0.161%.

As to `CCN(C)C(=O)Oc1cccc([C@H](C)N(C)C)c1`, the growth inhibition worked out at 1.09%.

With `C#C[C@]1(O)CC[C@H]2[C@@H]3CCC4=CC(=O)CC[C@]4(C)[C@H]3CC[C@@]21C`, the growth inhibition stood at 2.92%.

With `OC(c1ccccc1)(c1ccccc1)C1CCNCC1`, the growth inhibition is -0.982%.

Take `O=P1(N(CCCl)CCCl)NCCCO1` (stereo not drawn): the growth inhibition was -2.34%.

For the compound `CC[C@@H](C(N)=O)N1CCCC1=O`, the growth inhibition amounted to 0.427%.

For the compound `CN1C(=O)CCS(=O)(=O)C1c1ccc(Cl)cc1` (stereo not drawn), the growth inhibition worked out at 0.531%.

Turning to `O=C(O)c1nn(Cc2ccc(Cl)cc2Cl)c2ccccc12`, the growth inhibition stood at 1.47%.

For `CNC1CC(N)C(O)C(OC2OC(CO)C(O)C3OC4(OC(C(N)CO)C(O)C(O)C4O)OC23)C1O` (stereo not drawn), the growth inhibition came to 0.134%.

`CN(C)[C@@H]1C(=O)C(C(N)=O)=C(O)[C@@]2(O)C(=O)C3=C(O)c4c(O)cccc4[C@@](C)(O)[C@H]3[C@H](O)[C@@H]12`: the growth inhibition is 0.754% and -1.23%.

With `O=c1[nH]c2ccccc2n1CCCN1CCC(n2c(=O)[nH]c3cc(Cl)ccc32)CC1`, the growth inhibition was determined as 0.225%.

For the compound `CN1C(=O)COc2c(C(=O)NC3CN4CCC3CC4)cc(Cl)cc21` (stereo not drawn), the growth inhibition was 1.36%.

In the next experiment the test system is DIPGX9 (diffuse intrinsic pontine glioma line). The description is as above. Particulars: 33 µM. Summed up:
as §1
Turning to `C#C[C@]1(O)C=C[C@H]2[C@@H]3CCC4=CC(=O)CC[C@@H]4[C@H]3CC[C@@]21CC`, the growth inhibition was 1.55%.

In the case of `NCC(O)c1ccc(O)cc1` (stereo not drawn), the growth inhibition is -0.182%.

Regarding `COc1ccc(OC)c(C(O)C(C)N)c1` (stereo not drawn), the growth inhibition was found to be 0.24%.

On to `CC(C)c1c(CN(C)C(C)Cc2ccccc2)n(C)n(-c2ccccc2)c1=O` (stereo not drawn), for which the growth inhibition was -0.334%.

As for `Cc1cccc(C)c1NC1=NCCCS1`, the growth inhibition was -0.817%.

Consider `CN(C)C1C(=O)C(C(N)=O)=C(O)C2(O)C(=O)C3=C(O)c4c(O)cccc4C(C)(O)C3CC12` (stereo not drawn), for which the growth inhibition was -0.553%.

Take `Nc1nc(N)nc(NC2CC2)n1`: the growth inhibition worked out at 0.525%.

In the case of `C=CC[C@]1(O)CC[C@H]2[C@@H]3CCC4=CC(=O)CCC4=C3C=C[C@@]21C`, the growth inhibition stood at 1.01%.

Regarding `COc1ccc(C(=O)N2CCCC2=O)cc1`, the growth inhibition came out at 0.251%.

Take `N[C@@H]1C[C@H]1c1ccccc1.N[C@H]1C[C@@H]1c1ccccc1`: the growth inhibition is -0.549%.

Turning to `Cn1c(CCCC(=O)O)nc2cc(N(CCCl)CCCl)ccc21`, the growth inhibition turned out to be 11.2%.

With `C[C@]12CC[C@H](O)CC1=CC[C@@H]1[C@@H]2CC[C@]2(C)C(=O)CC[C@@H]12`, the growth inhibition is 1.17%.

For `C[C@@H]1O[C@@H](O[C@H]2C[C@@H](O)[C@]3(CO)[C@H]4[C@H](O)C[C@]5(C)[C@@H](C6=CC(=O)OC6)CC[C@]5(O)[C@@H]4CC[C@]3(O)C2)[C@H](O)[C@H](O)[C@H]1O`, the growth inhibition is 26.1%.

`CCC1=C[C@H]2CN3CCc4c([nH]c5ccccc45)[C@](C(=O)OC)(C2)[C@H]13`: the growth inhibition was -1.01%.

Turning to `C[C@]12CC[C@H]3[C@@H](CC[C@@]45O[C@@H]4C(O)=C(C#N)C[C@]35C)[C@@H]1CC[C@@H]2O`, the growth inhibition was -0.94%.

For the compound `CCCCCCCCCCCCCCCC[n+]1ccccc1`, the growth inhibition came to 52.2%.

In the case of `CC(NC(C)(C)C)C(=O)c1cccc(Cl)c1` (stereo not drawn), the growth inhibition came to 0.229%.

As to `C=CCN.ClCC1CO1` (stereo not drawn), the growth inhibition came to 1.51%.

Regarding `CC(O)(CS(=O)(=O)c1ccc(F)cc1)C(=O)Nc1ccc(C#N)c(C(F)(F)F)c1` (stereo not drawn), the growth inhibition is 0.462%.

As for `C[C@]12CCC(=O)C=C1C=C[C@@H]1[C@@H]2CC[C@@]2(C)[C@H]1CC[C@@]2(O)CCC(=O)O`, the growth inhibition is 1.05%.

For the compound `Cc1c(N)nc(C(CC(N)=O)NCC(N)C(N)=O)nc1C(=O)NC(C(=O)NC(C)C(O)C(C)C(=O)NC(C(=O)NCCc1nc(-c2nc(C(=O)NCCC[S+](C)C)cs2)cs1)C(C)O)C(O[C@@H]1O[C@@H](CO)[C@@H](O)[C@H](O)[C@@H]1O[C@H]1O[C@H](CO)[C@@H](O)[C@H](OC(N)=O)[C@@H]1O)c1cnc[nH]1` (stereo partly drawn), the growth inhibition was 17.8%.

In the case of `CC(=O)OC1CN2CCC1CC2` (stereo not drawn), the growth inhibition came out at 1.28%.

Regarding `COc1cc2c(cc1OC)[C@@]13CCN4CC5=CCO[C@H]6CC(=O)N2[C@H]1[C@H]6[C@H]5C[C@H]43`, the growth inhibition came to 0.679%.

Take `C/C=C(\C)C(=O)N[C@@H](c1ccccc1)[C@@H](O)C(=O)O[C@H]1C[C@@]2(O)[C@@H](OC(=O)c3ccccc3)[C@@H]3[C@]4(OC(C)=O)CO[C@@H]4C[C@H](O)[C@@]3(C)C(=O)[C@H](OC(C)=O)C(=C1C)C2(C)C`: the growth inhibition came to 23.2%.

For `CN1[C@@H]2C[C@@H](OC(=O)[C@H](CO)c3ccccc3)C[C@H]1[C@@H]1O[C@@H]12`, the growth inhibition was -2.82%.

Take `CC(C)NCC(O)c1ccccc1Cl` (stereo not drawn): the growth inhibition was -0.306%.

`CC[C@@]1(O)C(=O)OCc2c1cc1n(c2=O)Cc2cc3ccccc3nc2-1`: the growth inhibition was found to be 14.7%.

As to `CN(C)C(=O)Oc1ccc[n+](C)c1`, the growth inhibition was determined as 0.978%.

`CCN(C)C(=O)Oc1cccc([C@H](C)N(C)C)c1`: the growth inhibition was found to be 0.618%.

Take `C#C[C@]1(O)CC[C@H]2[C@@H]3CCC4=CC(=O)CC[C@]4(C)[C@H]3CC[C@@]21C`: the growth inhibition was 3.05%.

Take `OC(c1ccccc1)(c1ccccc1)C1CCNCC1`: the growth inhibition was -0.0248%.

With `O=P1(N(CCCl)CCCl)NCCCO1` (stereo not drawn), the growth inhibition is -0.609%.

Take `CC[C@@H](C(N)=O)N1CCCC1=O`: the growth inhibition was -0.877%.

As to `CN1C(=O)CCS(=O)(=O)C1c1ccc(Cl)cc1` (stereo not drawn), the growth inhibition stood at 1.13%.

Regarding `O=C(O)c1nn(Cc2ccc(Cl)cc2Cl)c2ccccc12`, the growth inhibition is -0.0993%.

For the compound `CNC1CC(N)C(O)C(OC2OC(CO)C(O)C3OC4(OC(C(N)CO)C(O)C(O)C4O)OC23)C1O` (stereo not drawn), the growth inhibition was 3.12%.

With `CN(C)[C@@H]1C(=O)C(C(N)=O)=C(O)[C@@]2(O)C(=O)C3=C(O)c4c(O)cccc4[C@@](C)(O)[C@H]3[C@H](O)[C@@H]12`, the growth inhibition was 1.93% and -1.22%.

Turning to `O=c1[nH]c2ccccc2n1CCCN1CCC(n2c(=O)[nH]c3cc(Cl)ccc32)CC1`, the growth inhibition is -0.635%.

Take `CN1C(=O)COc2c(C(=O)NC3CN4CCC3CC4)cc(Cl)cc21` (stereo not drawn): the growth inhibition was found to be 3.07%.

These data come from the supplement of paper PMC8253809.
